According to PubChem BioAssay (NCI):
The panel holds about 83,000 compounds, 20% with a hit somewhere; the sample as a whole holds those more often.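 For each line, cells grew in 96-well plates with the test compound present at a single concentration for 48 hours.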 The source made the active and inactive calls. Rule for the calls: active = growth percent below 10; inactive = the rest.

Assays:
Experiment in all cases: NCI-60 one-dose screen, 48 h (100 = growth as untreated, 0 = no growth, -100 = all killed)
[1] = tested on: NCI-H23 lung; conditions: 10 µM unless noted
[2] = tested on: NCI-H226 lung; conditions: 10 µM unless noted
[3] = tested on: NCI-H322M lung; conditions: 10 µM unless noted
[4] = tested on: HOP-62 NSCLC; conditions: 10 µM unless noted
[5] = tested on: NCI-H460 lung; conditions: 10 µM unless noted
[6] = tested on: HOP-92 NSCLC; conditions: 10 µM
[7] = tested on: NCI-H522 lung; conditions: 10 µM unless noted
[8] = tested on: A549/ATCC NSCLC; conditions: 10 µM unless noted
[9] = tested on: 786-0 renal; conditions: 10 µM unless noted
[10] = tested on: COLO 205 colon; conditions: 10 µM unless noted
[11] = tested on: DU-145 prostate; conditions: 10 µM unless noted
[12] = tested on: K-562 leukemia; conditions: 10 µM unless noted
[13] = tested on: MALME-3M melanoma; conditions: 10 µM unless noted
[14] = tested on: MDA-MB-231 breast; conditions: 10 µM unless noted
[15] = tested on: RXF 393 renal; conditions: 10 µM unless noted
[16] = tested on: SF-268 CNS; conditions: 10 µM unless noted
[17] = tested on: SF-295 CNS; conditions: 10 µM unless noted
[18] = tested on: SF-539 CNS; conditions: 10 µM unless noted
[19] = tested on: UACC-257 melanoma; conditions: 10 µM unless noted

Measured: growth

CCN1CCN(Cc2ccc(C(=O)Nc3ccc(C)c(Oc4ccc(-c5[nH]nc6ncnc(N)c56)cc4)c3)cc2C(F)(F)F)CC1
inactive: [1] 93.2% | [2] 85.8% | [3] 99% | [4] 103% | [5] 106% | [6] 70.3% | [7] 101% | [8] 96.6% | [9] 69.4% | [10] 56.7% | [11] 98.6% | [13] 22.8% | [14] 82.7% | [15] 44.3% | [16] 90.5% | [17] 78.8% | [18] 55.6% | [19] 71.9%
active: [12] 3.44%

COc1cc(Nc2c(C#N)cnn3cc(-c4cnn(CC(C)(C)O)c4)cc23)ccc1Cl
inactive: [1] 41.4% | [2] 42.1% | [3] 41.9% | [4] 45.6% | [5] 59.7% | [6] 58.1% | [7] 15% | [8] 52.4% | [9] 34.7% | [10] 75.9% | [11] 47.6% | [12] 12.9% | [13] 67.5% | [14] 65.4% | [16] 56.5% | [17] 63% | [19] 81.7%
active: [15] -20.3% | [18] 8.69%

COC(=O)/C=C/c1c(C2(C)NC(=O)c3ccccc3N2)c(=O)oc2ccc(Cl)cc12 (stereo not drawn)
inactive: [1] 96.3% | [2] 88.1% | [3] 95.1% | [4] 92.7% | [5] 96.3% | [6] 88.9% | [7] 68.3% | [8] 95.2% | [9] 96.3% | [10] 117% | [11] 102% | [12] 105% | [13] 88.3% | [14] 89.2% | [15] 69.5% | [16] 92.9% | [17] 95.3% | [18] 95.8% | [19] 98%

CNC(=O)c1c(NC(=O)c2cccc(C(F)(F)F)c2F)sc2c1CCC(=O)C2
active: [1] 8.64% | [5] 7.32% | [6] -21.5% | [7] 4.78% | [10] -6.56% | [13] 6.12% | [14] -28.8% | [15] -11.4% | [17] -6.97% | [18] -56% | [19] -1.77%
inactive: [2] 16.2% | [3] 82.4% | [4] 22.4% | [8] 14.7% | [9] 18.1% | [11] 30.6% | [12] 13.2% | [16] 16.7%

NS(=O)(=O)c1ccc(Nc2nc(N/N=C/c3c[nH]c4ccccc34)nc(Nc3ccccc3)n2)cc1
active: [15] -25.2%
inactive: [1] 47.1% | [2] 42% | [3] 54.4% | [4] 63.8% | [5] 41.2% | [6] 61.4% | [7] 31.6% | [8] 78.3% | [9] 41.8% | [10] 40.9% | [11] 43.4% | [12] 23% | [13] 46.1% | [14] 48.8% | [16] 59.2% | [17] 31.5% | [18] 47.6% | [19] 63.1%

NC(=O)c1c(NC(=O)c2ccccc2C(F)(F)F)sc2c1CCC(=O)C2
inactive: [2] 37.9% | [3] 105% | [4] 93.4% | [5] 58.4% | [8] 94% | [9] 37.5% | [10] 38.3% | [11] 81.2% | [12] 11.7% | [13] 15% | [14] 16.2% | [15] 41.7% | [16] 24.6% | [17] 73% | [19] 10.6%
active: [1] 4.77% | [6] -9.74% | [7] -1.13% | [18] 5.83%

Brc1ccccc1/C=N/Nc1nc(N/N=C/c2ccccc2Br)nc(N2CCOCC2)n1
inactive: [1] 105% | [2] 95.1% | [3] 96.8% | [4] 108% | [5] 103% | [6] 112% | [7] 86.6% | [8] 97.1% | [9] 61.3% | [10] 86.1% | [11] 98.3% | [12] 94.1% | [13] 143% | [14] 103% | [15] 69.6% | [16] 102% | [17] 85.5% | [18] 105% | [19] 104%

COc1ccc(N2CCN(C3=C(Cl)C(=O)C(C)=C(C)C3=O)CC2)cc1
inactive: [1] 106% | [2] 99.2% | [3] 106% | [4] 91.5% | [5] 104% | [6] 102% | [7] 92.3% | [8] 108% | [9] 118% | [10] 125% | [11] 108% | [12] 83.1% | [13] 110% | [14] 88.2% | [15] 153% | [16] 105% | [17] 108% | [18] 105% | [19] 102%

CNC(=O)c1cc(N2CCc3cc(NC(=O)Nc4ccc(Cl)c(C(F)(F)F)c4)ccc32)ccn1
active: [15] -8.94%
inactive: [1] 56.1% | [2] 77.2% | [3] 87.1% | [4] 85.1% | [5] 38% | [6] 68% | [7] 50% | [8] 49.2% | [9] 49.7% | [10] 58% | [11] 63.6% | [12] 33.7% | [13] 64.5% | [14] 67.2% | [16] 70.1% | [17] 26.5% | [18] 48.8% | [19] 72.7%

CC1=NC2=NN3C(=NN2C(c2ccccc2)=C1)N=NC(c1ccc(Br)cc1)=C3c1ccc(Br)cc1
inactive: [1] 105% | [2] 102% | [3] 101% | [4] 102% | [5] 112% | [6] 110% | [7] 98.5% | [8] 109% | [9] 107% | [10] 112% | [11] 112% | [12] 96.9% | [13] 53.6% | [14] 95.7% | [15] 138% | [16] 102% | [17] 106% | [18] 97.2% | [19] 109%

C[C@H](CCC(=O)NCc1ccc(C(=O)Nc2ccccc2N)cc1)[C@H]1CC[C@H]2[C@@H]3[C@@H](O)C[C@@H]4C[C@H](O)CC[C@]4(C)[C@H]3CC[C@]12C
inactive: [1] 66.7% | [2] 57.1% | [3] 79% | [4] 58.3% | [5] 60.8% | [6] 69.1% | [7] 37.8% | [8] 90.3% | [9] 71.4% | [10] 65.2% | [11] 84.1% | [12] 30.6% | [13] 45% | [14] 49.2% | [15] 55.3% | [16] 52.6% | [17] 69.1% | [18] 55.6% | [19] 63.7%

COc1cc(-c2nc(SCCC(C)C)nc(NNC(=O)c3ccncc3)c2C#N)cc(OC)c1OC
active: [15] -16.7%
inactive: [1] 91.2% | [2] 93% | [3] 64.6% | [4] 63.9% | [5] 105% | [6] 32.9% | [7] 27.9% | [8] 76.5% | [9] 32.3% | [10] 65.9% | [11] 79.1% | [12] 74.6% | [13] 105% | [14] 27.9% | [16] 56% | [17] 65.7% | [18] 71.6% | [19] 94.2%

Oc1cccc2ccc(-c3nnc(SCc4ccc(O)c5ncccc45)o3)nc12
active: [1] 3.67% | [5] 1.33% | [6] -16% | [13] -3.31% | [17] 3.94% | [19] 0.0475%
inactive: [2] 35.2% | [3] 39.9% | [4] 25.8% | [7] 11.2% | [8] 15.9% | [9] 21.1% | [10] 31.7% | [11] 22.1% | [12] 14.6% | [14] 26.6% | [16] 23.4% | [18] 14.5%

O=S(=O)(NCCCNc1nccc(-c2[nH]c(-c3ccccc3)nc2-c2ccc(Cl)c(O)c2)n1)c1cccc(F)c1
inactive: [1] 65.5% | [2] 62.8% | [3] 87.9% | [4] 75.2% | [5] 55.2% | [6] 85.5% | [7] 54.2% | [8] 65.2% | [9] 100% | [10] 87.9% | [11] 66.1% | [12] 35.3% | [14] 60.2% | [15] 34.1% | [16] 74.3% | [17] 47.4% | [18] 94.1% | [19] 25.6%
active: [13] 2.24%

Cc1ccc(-n2c(/C=C3\C(=O)Nc4ccccc43)ccc2CO)cc1
inactive: [1] 80.6% | [2] 88.2% | [3] 103% | [4] 72.8% | [5] 80.3% | [6] 84.5% | [7] 73.6% | [8] 71.3% | [9] 101% | [10] 91.5% | [11] 92.2% | [12] 19.2% | [13] 44% | [14] 64% | [15] 66.1% | [16] 89.5% | [17] 69.8% | [18] 68.7% | [19] 85.8%

Cc1ccc(-n2cc(/C=N/NC(=O)c3nc(N)n[nH]3)c(-c3ccc(S(C)(=O)=O)cc3)n2)cc1
inactive: [1] 96.6% | [2] 102% | [3] 104% | [4] 98.6% | [5] 103% | [6] 94.2% | [7] 92.3% | [8] 104% | [9] 98.6% | [10] 105% | [11] 100% | [12] 52.7% | [13] 85.3% | [14] 96% | [15] 117% | [16] 99.4% | [17] 104% | [18] 99.7% | [19] 99.3%
